Test results: PubChem BioAssay AID977606 (Broad Institute, 2014)
The campaign covered roughly 1,500 compounds. About 430 (29%) were called active. No rule for the calls is given here. A selection follows. Measured potencies and affinities stand elsewhere.

Test: glucose-independent GLuc insulin release activation – cell-based, INS-1E, Gaussia luciferase, luminescence, cherry-pick, counter-screen for glucose-dependent insulin secretion activators, dose response (AID 977606);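 also: 0% = median of neutral control wells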
Conditions: INS-1E Gaussia luciferase insulin secretion, no glucose, 100% = twice neutral-control luminescence; series mostly up to 35 µM; activation: at the top concentration

| Structure (SMILES) | activation |
| --- | --- |
| Cc1cc(C)n2ncc(-c3cccc(Br)c3)c2n1 | -14.8% (inactive) |
| CCN(CC)C(=O)Cn1c(=O)oc2ccccc21 | -22.1% (inactive) |
| COC(=O)N1CCCCC1c1cc(C(=O)NCc2ccc(Cl)c(Cl)c2)no1 (stereo not drawn) | -5.55% (inactive) |
| c1ccc2c(N3CCCCC3)nc(N3CCCC3)nc2c1 | -5.3% (inactive) |
| CCOC(=O)c1nc(-c2ccccc2)oc1N(C)C | -3.63% (inactive) |
| CCOC(=O)c1sc2nc(C)[nH]c(=O)c2c1C | -1.02% (inactive) |
| COc1ccc(Cc2nnc(-c3ccccc3)o2)cc1 | -14.9% (inactive) |
| CCCc1nc2n[nH]c(N)c2c2c1COC(C)(C)C2 | 7.71% (inactive) |
| O=C(COc1nncc2ccccc12)NCC(F)(F)F | -2.23% (inactive) |
| O=C(c1cccc(F)c1)N1CCCc2ccccc21 | 0.696% (inactive) |
| CCOc1ccc(CCNC(=O)COc2cccc(-n3cnnn3)c2)cc1OCC | -5.23% (inactive) |
| COCc1ccc(C(=O)NC2CCSc3ccccc32)cc1 (stereo not drawn) | 2.17% (inactive) |
| COc1ccc(-c2ccc(=O)n(CC(=O)NC3CCc4ccccc43)n2)cc1OC (stereo not drawn) | -12.5% (inactive) |
| CCOc1ccc(C(=O)NCC(=O)OCCN2C(=O)c3ccccc3C2=O)cc1OCC | -13.5% (inactive) |
| CCOc1ncccc1C(=O)Nc1ncc(C)s1 | 1.46% (inactive) |
| Cc1cc(NCc2ccccn2)nc2ccccc12 | 1.81% (inactive) |
| O=C(O)CCCC(=O)N1CCN(c2nc(-c3ccccc3)c3ccccc3n2)CC1 | 3.53% (inactive) |
| C/C=C1\COC(C(=O)NCc2ccccc2)(C(F)(F)F)C=C1C=C1CCCCC1 (stereo not drawn) | 15.7% (inactive) |
| CC1=NS(=O)(=O)NC(C)(C)C1 | 2.88% (inactive) |
| COc1ccc(C2=Nn3c(nnc3-c3ccccc3OC)SC2)cc1OC1CCOC1 (stereo not drawn) | -8.39% (inactive) |
| Cc1ccc2nc(N/N=C/c3ccccc3C#N)nc(-c3ccccc3)c2c1 | 16.9% (inactive) |
| Cc1ccc2nc(Cl)nc(-c3ccccc3)c2c1 | 11.6% (inactive) |
| CCOc1ccc(CCNC(=O)CCNC(=O)c2ccco2)cc1OCC | 4.42% (inactive) |

| Structure (SMILES) | activation |
| --- | --- |
| COc1ccc(CCNC(=O)CCc2ccccc2O)cc1OC | -18.4% (inactive) |
| COc1ccc(CCNC(=O)CCc2ccccc2)cc1OC | -95.1% (inactive) |
| N=c1n(CCN2CCCCC2)c2ccccc2n1CC(O)COc1ccccc1 (stereo not drawn) | -7.71% (inactive) |
| Clc1cc(NC2CCCCC2)ncn1 | 2.37% (inactive) |
| COc1cccc(-c2cc(C(F)(F)F)nc(-n3cncn3)n2)c1 | -12% (inactive) |
| CN(C)S(=O)(=O)c1cccc(-c2csc(N/N=C/c3ccco3)n2)c1 | 0.741% (inactive) |
| COc1ccc(CNC(=O)CCn2c(=O)oc3ccccc32)c(OC)c1 | -4.5% (inactive) |
| Cc1cc(=O)n(Cc2ccccc2)c2ccccc12 | -7.73% (inactive) |
| CC1(c2ccc(OC(F)F)cc2)NC(=O)N(CC(=O)Nc2cccc(S(N)(=O)=O)c2)C1=O (stereo not drawn) | -10.9% (inactive) |
| CCCn1nc(C(=O)NC2CCCC2)c2ccccc2c1=O | 1.18% (inactive) |
| O=c1[nH]nc(-c2ccccc2)c2ccccc12 | -13.1% (inactive) |
| COc1ccc(CCN(C)C(=O)COc2cccc(-n3cnnn3)c2)cc1OC | -9.14% (inactive) |
| CNc1nc(OCC#N)nc(N2CCCCC2)n1 | -15.6% (inactive) |
| Cc1ccc(-n2nnnc2SCc2ccc(C(=O)O)cc2)cc1C | -8.95% (inactive) |
| C=CCNC(=S)Nc1ccc2cn[nH]c2c1 | -19.4% (inactive) |
| O=S(=O)(N1CCOCC1)n1c(Cc2ccccc2)nc2ccccc21 | -11.3% (inactive) |
| CCN(CC(=O)Nc1ccccc1OC)C(=O)C1CCCC1 | -7.13% (inactive) |
| O=C(Nc1ccc(F)cc1)N1CCCCN2[C@@H](CO)[C@@H](c3ccc(C#Cc4ccccc4)cc3)[C@@H]2C1 | 6.08% (inactive) |
| COc1ccc(C2=Nn3c(nnc3-c3ccccc3OC)SC2)cc1OCC1CC1 | -21.9% (inactive) |
| COc1ccc(C2=NN(C(=O)CCCC(=O)O)C(c3cccs3)C2)cc1OC (stereo not drawn) | -4.08% (inactive) |
| O=c1[nH]nc(-c2cccs2)c2ccccc12 | -1.69% (inactive) |
| CCCc1cc(=O)n2[nH]c(C)c(-c3ccc(Cl)cc3)c2n1 | -8.12% (inactive) |
| COc1ccc(NC(=O)c2csc(C)c2)cc1OC | -17% (inactive) |

| Structure (SMILES) | activation |
| --- | --- |
| CCN1CCN(c2ccc(S(=O)(=O)N3CCCCC3)cc2NC(=O)c2cc3ccccc3o2)CC1 | -13.4% (inactive) |
| CCNC(=O)C1(C)CCCN1C(=O)c1cc(OC)c(OC)c(OC)c1 (stereo not drawn) | 11.6% (inactive) |
| COc1ccc(Nc2c3c(nc4ccccc24)CCC3)cc1 | 13.9% (inactive) |
| O=C(O)COc1ccccc1-c1ccccc1 | -3.67% (inactive) |
| COc1ccc(/C=N/NC(=O)CN(C2=NS(=O)(=O)c3ccccc32)c2ccccc2)cc1OC | -21.8% (inactive) |
| CCN(c1ccccc1)c1nc(Cl)nc2c1cnn2C | 9.73% (inactive) |
| COCCNC(=O)c1cc2c(c(-c3cccc(C#Cc4ccc(OC)c(OC)c4)c3)n1)[C@H](CCO)N(S(=O)C(C)(C)C)C2 (stereo partly drawn) | 4.47% (inactive) |
| COc1ccc(C(=O)C2CCCN(C(=O)c3n[nH]c4c3CCCC4)C2)cc1OC (stereo not drawn) | 3.75% (inactive) |
| Cn1c(=O)[nH]c(=O)c2c1nc(N1CCCCC1)n2C/C=N/Nc1ccc(C(=O)O)cc1 | 17.4% (inactive) |
| Cc1cc(-c2ccc(S(=O)(=O)N3CCN(C)CC3)s2)on1 | 38.2% (inactive) |
| Cc1cccc(C)c1NC(=O)NC1CCc2ccccc21 (stereo not drawn) | -13.9% (inactive) |
| COC(=O)c1ccc(C)c(-n2c(=O)n(Cc3ccccc3)c(=O)c3[nH]cnc32)c1 | 1.73% (inactive) |
| COC(=O)c1scc(C)c1NC(=O)CC1NCCNC1=O (stereo not drawn) | -6.37% (inactive) |
| O=C(c1ccccc1)c1ccc2ccccc2n1 | 4.53% (inactive) |
| COc1ccc(CCNC(=O)NS(=O)(=O)c2ccc(C)cc2)cc1OC | -1.79% (inactive) |
| COc1cc2c(cc1OC)C(CSc1ccccc1C(=O)O)=NC(C)(C)C2 | -14.8% (inactive) |
| Cc1cccc2[nH]c3c(N4CC=C(c5ccc(F)cc5)CC4)ncnc3c12 | 1.04% (inactive) |
| COc1cc(C)c(C)cc1S(=O)(=O)N1CCCCC1c1cccnc1 (stereo not drawn) | 5.28% (inactive) |
| C[C@@H]1CC2=C(C(=O)OC(C)(C)O2)[C@H](c2ccc(F)cc2)O1 | 2.99% (inactive) |
| CCCCn1c(=O)n(C)c(=O)c2c3c(sc21)COC(C)(C)C3 | 19.6% (inactive) |
| CCOC(=O)c1csc(-c2ccc(OC)c(OC)c2)n1 | 12.5% (inactive) |
| COc1ccc(-c2cc(C(=O)N3CCCCCC3)no2)cc1OC | -8.04% (inactive) |
| C[C@@H]1CN([C@H](C)CO)C(=O)CCCn2cc(nn2)CO[C@H]1CN(C)S(=O)(=O)c1cccs1 | 1.6% (inactive) |

| Structure (SMILES) | activation |
| --- | --- |
| CCOc1cc(C(=O)N(C)CC(=O)Nc2cccc3ccccc23)ccc1OC | -4.18% (inactive) |
| CCOc1ccc(-c2noc(CCC(=O)NC)n2)cc1OCC | -9.04% (inactive) |
| COc1cc2c(cc1OC)-c1cc(Nc3ccccc3C)nc(=O)n1CC2 | 18.6% (inactive) |
| CCOc1ccc(CCNC(=O)COC(=O)c2ccc(C)s2)cc1OCC | 11.7% (inactive) |
| COc1ccc(C(=O)C2CCCN(Cc3cccn3-c3nccs3)C2)cc1OC (stereo not drawn) | -11.6% (inactive) |
| CN(C)C(=O)c1ccc(-c2ccc([C@@H]3[C@@H](CO)N4C(=O)CN(C(=O)C5CC5)C[C@@H]34)cc2)cc1 | -5.05% (inactive) |
| Cc1c(O)cnc2nn(-c3ccccc3)c(=N)n12 | -0.377% (inactive) |
| CCOC(=O)Cc1cc(=O)n2[nH]c(-c3ccc(C)cc3)cc2n1 | -0.415% (inactive) |
| CC(C)Oc1ccc(Br)cc1C(=O)N/N=C/c1c[nH]c2ccccc12 | -22% (inactive) |
| CN(C)c1ccc(/C=N/NC(=O)c2ccccc2Cl)cc1 | 4.15% (inactive) |
| CCNc1nc(Oc2ccc(C#N)cc2)cc(C(F)(F)F)n1 | -1.93% (inactive) |
| COc1ccc2oc(-c3ccncc3)cc(=O)c2c1 | -9.47% (inactive) |
| O=C(Nc1ccc(NC(=O)c2cccs2)cc1)c1ccc2c(c1)OCO2 | -4.2% (inactive) |
| O=C(Nc1ccc2oc(-c3cccnc3)nc2c1)c1ccc2c(c1)OCCO2 | -11.3% (inactive) |
| CCNc1nc(NCC)nc(N(C#N)C(C)C)n1 | -5.43% (inactive) |
| O=C(NC1CCCC1)c1ccc(Cl)c(S(=O)(=O)N2CCOCC2)c1 | 16.1% (inactive) |
| COc1ccc(C(=O)N2CCc3cc(OC)c(OC)cc3C2c2ccc(OC)c(OC)c2)cc1OC (stereo not drawn) | -0.986% (inactive) |
| O=C(NCc1cccnc1)c1cccc(S(=O)(=O)NCc2ccccc2)c1 | 9.69% (inactive) |
| COc1ccc(C(=O)Nc2ccccc2C(=O)NCc2cccnc2)cc1OC | -17.2% (inactive) |
| Clc1ccc(-c2cc(CN3CCOCC3)no2)cc1 | -2.2% (inactive) |
| Cc1cc(C)n(CC(=O)n2c3ccccc3c3ccccc32)n1 | 30.6% (inactive) |
| O=C(c1cccs1)N(Cc1ccc(Cl)cc1)C1CCS(=O)(=O)C1 (stereo not drawn) | 4.09% (inactive) |
| COc1ccc(C(=O)OCC(=O)NC(=O)NC2CCCC2)cc1OC | 9.28% (inactive) |

| Structure (SMILES) | activation |
| --- | --- |
| O=C(O)c1ccc(-n2nnnc2SCc2ccccc2F)cc1 | 10.5% (inactive) |
| O=C(Nc1ccccc1)Nc1nnc(-c2cccs2)s1 | -7.75% (inactive) |
| O=C(c1ccco1)N(Cc1ccc(Cl)cc1)C1CCS(=O)(=O)C1 (stereo not drawn) | -8.3% (inactive) |
| O=C(COc1ccccc1Cl)NNC(=O)c1ccc2nc[nH]c2c1 | 116% (inactive) |
| COc1ccccc1N(CC(=O)NCC1CCCO1)C(=O)CNS(=O)(=O)c1ccc(Cl)cc1 (stereo not drawn) | -9.55% (inactive) |
| Cc1cc(C)cc(N(C(=O)C(F)(F)F)C(C(=O)NC2CCCCC2)c2cccs2)c1 (stereo not drawn) | -9.93% (inactive) |
| O=C(NCc1ccccn1)c1ccccc1OCc1ccc(Cl)cc1Cl | -13.4% (inactive) |
| COc1ccc2oc(=O)c(C(=O)NCc3ccccn3)cc2c1 | -6.38% (inactive) |
| CC1CCC(NC(=O)C2COc3ccccc3O2)CC1 (stereo not drawn) | 10.4% (inactive) |
| C=CCc1ccc(OCCOc2ccc(/C=N/n3cnnc3)cc2OCC)c(OC)c1 | 0.229% (inactive) |
| CCCCOC(=O)c1cc(-c2ccc(/C=N/n3cnnc3)o2)ccc1Cl | 9.96% (inactive) |
| N#Cc1c(-c2ccco2)cc(C2CC2)nc1N | -5.34% (inactive) |
| COc1cc2c(cc1OC)C(Nc1ccccc1)=NC(C)(C)C2 | 4.87% (inactive) |
| O=C(NCC1(O)CCCCC1)C1CCC(=O)N(Cc2ccccc2F)C1 (stereo not drawn) | -10.8% (inactive) |
| NC1=NC(=O)C(Cc2ccc(F)cc2)S1 (stereo not drawn) | -5.09% (inactive) |
| COc1cc(OC)c(OC)cc1/C=N/n1c(C)nc2ccccc2c1=O | 8.58% (inactive) |
| O=C1Nc2cnc(Cl)nc2Nc2ccccc21 | 4.25% (inactive) |
| COc1ccc(-c2cc(C(=O)N(C)Cc3ccc(OC)c(OC)c3OC)c3ccccc3n2)cc1OC | -7.27% (inactive) |
| COc1ccc(CN(C)C(=O)c2cc(-c3ccc(OC)c(OC)c3)nc3ccccc23)c(OC)c1 | -22.4% (inactive) |
| COc1ccc(F)cc1C(=O)C1CCCN(C(=O)c2ccc(C(C)=O)s2)C1 (stereo not drawn) | -18.8% (inactive) |
| Clc1ccc(OCCn2ccnc2)c(Cl)c1 | 4.01% (inactive) |
